# Biological target: MUC4
# Assay: pooled miR-30 sensor sort-seq; sequence = guide strand
# Conditions: shRNA
# Further: reference of the scale not given here.
row,Sequence,sensor-assay potency score (higher = more potent)
1,TTGAAGGTGTAACTGACACCAT,0.0208
2,TAGTCTTGTCTTGATTCCCAGT,-0.823
3,TTTGTCATCTTTCTAATCCAAG,-1.23
4,TTTTTACTGACTTCCCTCGTGT,0.677
5,TTGAAGAATCCTGACAGCCTTC,-0.37

# Biological target: MUDENG
# Assay: as above
# Conditions: shRNA
row,Sequence,sensor-assay potency score (higher = more potent)
1,TAAGATCCTAAAATGAAGCTTT,0.347
2,TAACATTTGGCATGATTCCTTC,-0.439
3,TTCTTAGTTGTACTTCTTCCTC,-1.23
4,TTGGTGGGGAGACTCAAGCTGA,-1.09
5,TAATCTAAGTTCAAAGAGCAGT,-0.489
6,TAGTTTTGTATTCCAAATGTGT,-0.698
7,TATCCTGAAGTGGAGATCCATT,-1.27
8,TTATTGATGCGTGAACAGCTAT,-0.441
9,AAAAACTTGAACTGAATGCTGA,-0.0187
10,TTGAATGACTCTAAAGGTGGAG,0.345
11,TTATTCTTAGTTGTACTTCTTC,0.0203
12,TTGAACTGAATGCTGATCTGCA,0.719

# Biological target: MUL1
# Assay: as above
# Conditions: shRNA
row,Sequence,sensor-assay potency score (higher = more potent)
1,TTTAGCTCCCTTGAGCTCTTGG,-0.00208
2,TTGAGCTCTTGGGAGACCCGGG,-0.319
3,TTTCTTTAACAGACCGCACAGC,-0.894
4,TAACAGACCGCACAGCTCCTTC,-0.691
5,TTAGATAGTACTGCATGCCTTG,-0.152
6,TATAACAGCATAAGGCACGCAT,-0.0376
7,TTGCAGTTTTCCACAAACTGGC,-0.401
8,ATACACGGTCTCTAGACCCAGA,-0.85
9,TACTCTTTAAATCTTCACCCAA,-0.305
10,TTCTATAACAGCATAAGGCACG,-0.579
11,TTAACAGACCGCACAGCTCCTT,-0.45

# Biological target: MUM1L1
# Assay: as above
# Conditions: shRNA
row,Sequence,sensor-assay potency score (higher = more potent)
1,TATTTCTGATATTTAAACCAGA,-0.575
2,TAAACCAGACTATCATTCCTGT,-0.0642
3,TTAGATACTTTGCTTCAGCTGC,-0.267
4,TTGTGGTACATTTTGAGACAGC,-1.11
5,TAACACATGCACTTTCCTCTTT,-0.0342
6,TAACTGGGTAACTAATATCAGC,-1.56
7,TTAGTGATCTTCCATAGGCAGT,-1.42
8,TTTGATTGCAGACTTCTTGTAA,0.165
9,TTGAGATTTATTTAGGATCTTT,-0.143
10,TTTGTTTCTCTTTACAATCAAA,-1.34
11,TTTGTTTCCACTTCACTTGGAA,0.402
12,TATTTGATTGCAGACTTCTTGT,0.00671
